{"source": "the supplement of paper PMC6555819", "data": [{"tested_on": "FXR:RXRa (NR concentration 270 nM, RXRa partner concentration 90 nM)", "test": "PBM binding z-score (relative to random genomic background probes); higher = stronger binding; sequences stand for … in GC…GCGATTGACAGCGTAGAATGAAGG", "procedure,_shortened": "(§1)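 Custom Agilent 4×180K protein-binding microarrays carried double-stranded probes. Their 34-nt variable regions held direct-repeat seeds, single-nucleotide variants, half-site ablations and random human genomic background sequences. Arrays were incubated 1 h with ligand-free nuclear receptor dimers in PBS pH 7.4, 2% milk, 0.02% Triton X-100, 1 mM DTT, 0.2 mg/mL BSA and 0.4 mg/ml salmon testes DNA. Antibodies against each partner (one per run) detected binding, and scanned fluorescence was regression-normalized. Binding z-scores use random background probes as reference.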", "values": [{"sequence": "CCTAGCAGGCCAGGGTCACTCATGCATTTCGCTT", "PBM binding z-score": 1.41}, {"sequence": "CAAACTAGGTCAAGAGGTCATAGTCCGCTTCCCG", "PBM binding z-score": 6.79}, {"sequence": "ATCTCTAGGTAAGAGTCAGTTCAGTGAAGAACGC", "PBM binding z-score": 0.322}, {"sequence": "GGAACGAGGGCGAGTTGATAGCAGAGTTTGATGG", "PBM binding z-score": -0.328}, {"sequence": "CGTCAATGTTCAAGGTAACGTAACAGAAAGCAGC", "PBM binding z-score": -0.00254}, {"sequence": "CCTACTGGGCCAAGGGCATTGATCAGTCAAAGCA", "PBM binding z-score": -0.551}, {"sequence": "ATATGTCGGTTATCGGGTCATTCAGTTTGCGCAT", "PBM binding z-score": 2.49}, {"sequence": "GCTAGCAGGCCATTTGGGTCACTCAGTGACGGGC", "PBM binding z-score": 0.0736}, {"sequence": "CATTACGGGTCAAGGTTATAGCACGGGTGGTACG", "PBM binding z-score": 5.89}, {"sequence": "TCTCGGAGGACACGAAAGGTCATAGCTCGACATC", "PBM binding z-score": 4.39}, {"sequence": "CCGGACAGGTGAAAGGTAACTCAGTCTGGTACGC", "PBM binding z-score": 0.736}, {"sequence": "CCAGACAGGTGAGAAGGTAACTTAGCCTCGATTA", "PBM binding z-score": 0.0387}, {"sequence": "TCGAGTAGGTTAGTCGGGGCATTCAACCAACATA", "PBM binding z-score": 0.19}, {"sequence": "CCTTGCAGGCCAATCTGGGTCACTCAAGGCTTGA", "PBM binding z-score": 0.555}, {"sequence": "CTCGAAAGGTCGGTTGAGGTGAGTACACGGATAA", "PBM binding z-score": 2.34}, {"sequence": "CCTGCTAGGTCGATGGTCAGCTAAAGCAGCTCGC", "PBM binding z-score": -0.156}, {"sequence": "CCTCGGAGGACAGAAGGTCAGGGCTGTCCGCTTT", "PBM binding z-score": 1.42}, {"sequence": "CCTACTGGGCCAAGGTCAATGATCAGTCAAAGCA", "PBM binding z-score": 2.52}]}, {"tested_on": "LXRa:RXRa (NR concentration 270 nM, RXRa partner concentration 90 nM)", "test": "PBM binding z-score (relative to random genomic background probes); higher = stronger binding; sequences stand for … in GC…GCGATTGACAGCGTAGAATGAAGG", "procedure,_shortened": "as §1", "values": [{"sequence": "ATCGAAAGGTAGACGAGGTGAGTATACACCGTTT", "PBM binding z-score": -0.145}, {"sequence": "CAGCCTAGGTCAGGGCCGGTATAGGAGGAACGTT", "PBM binding z-score": 0.777}, {"sequence": "CAAACTAGGTCAAGAGGTCGAAGTCCGCTTCCCG", "PBM binding z-score": 4.11}, {"sequence": "TAGCCTAGGTCATTGGGGCAGTATAGTACGCATC", "PBM binding z-score": 3.57}, {"sequence": "CGAACTAGGTCATTGACAGGACAGTGAATAGTAA", "PBM binding z-score": 2.89}, {"sequence": "AGATGTAGGTTACATCCGGGTCATTCAGGCTATG", "PBM binding z-score": 4.32}, {"sequence": "CAAACTAGGTCAAAGAGGTCAAAGTCCGTGCGTA", "PBM binding z-score": 6.33}, {"sequence": "CATACAGGGTCAGCTAGGCCAGGGTAGGGACGGC", "PBM binding z-score": 2.89}, {"sequence": "GCTTACGGGTCGAAGGTTATAGCATGAATAGAAT", "PBM binding z-score": 2}, {"sequence": "CCTATTGGGCCACGAAAGGTCATTGATTCAGTGA", "PBM binding z-score": 5.43}, {"sequence": "CCCACTGGGCCAAAGGTCATTGATTCCAATGCTC", "PBM binding z-score": 4.92}, {"sequence": "CCGACTGGGGCAAAAGTTACCATACTCAGTACGA", "PBM binding z-score": -0.339}, {"sequence": "ACTAGCAGGCCAAGTTTGGGTCACTCTAACAAAG", "PBM binding z-score": -0.0297}, {"sequence": "CGAACTAAGTCAGAACAGGACAGTGAAGGATGAT", "PBM binding z-score": -0.427}, {"sequence": "ACAGACAGTTGATGAAGGTAACTCAGGCTATCAT", "PBM binding z-score": -0.156}, {"sequence": "ATCTCTAGGTAACCAAGTTCAGTGGATGCCGAAC", "PBM binding z-score": 0.544}, {"sequence": "CAAACTAGGTCACCGGAAGGTCAAGGTCCGCATG", "PBM binding z-score": 5.56}, {"sequence": "CCTTACGGGTCACTGACAGTTTATAGCATTTGGA", "PBM binding z-score": 4.17}, {"sequence": "AGGCAAAGTTCAGGACGAGGTAACGTAAAGCACG", "PBM binding z-score": 3.64}, {"sequence": "CGTCCAAGGCCAGCAGGTCAGTGAAAGCGACGTG", "PBM binding z-score": 0.0811}, {"sequence": "ATCTCTAGGTAAGACTCAGTGCAGTGAAGAACGC", "PBM binding z-score": 0.383}, {"sequence": "CCGACTGGGGCATAAGGTTAACATAAGCCAGCCC", "PBM binding z-score": 1.08}, {"sequence": "CCTAGCAGGCCAGGGTCACTCATGCATTTCGCTT", "PBM binding z-score": 1.5}, {"sequence": "CAAACTAGGTCAAGAGGTCATAGTCCGCTTCCCG", "PBM binding z-score": 6.06}, {"sequence": "ATCTCTAGGTAAGAGTCAGTTCAGTGAAGAACGC", "PBM binding z-score": 0.41}, {"sequence": "GGAACGAGGGCGAGTTGATAGCAGAGTTTGATGG", "PBM binding z-score": -0.505}, {"sequence": "CGTCAATGTTCAAGGTAACGTAACAGAAAGCAGC", "PBM binding z-score": -0.129}, {"sequence": "CCTACTGGGCCAAGGGCATTGATCAGTCAAAGCA", "PBM binding z-score": -0.572}, {"sequence": "ATATGTCGGTTATCGGGTCATTCAGTTTGCGCAT", "PBM binding z-score": 2.52}, {"sequence": "GCTAGCAGGCCATTTGGGTCACTCAGTGACGGGC", "PBM binding z-score": -0.00862}, {"sequence": "CATTACGGGTCAAGGTTATAGCACGGGTGGTACG", "PBM binding z-score": 5.21}]}]}
